For 90 molecules, activity change, negative = inhibition results are on record in PubChem BioAssay AID504652 (National Center for Advancing Translational Sciences (NCATS), 2011).

In all, about 360,000 compounds went through this assay and about 11,000 (3.1%) were called active. No stated cut-off is given here; in the data, active means activity change below about -30%; inactive means the rest. The list comes from a sample in which actives are over-represented; it also holds similar structures and randomly drawn compounds.
On the % scale 0 is the no-effect control and ±100 the full control effect.

Chain of D(1A) dopamine receptor (Homo sapiens) (P21728 whole entry, looked up): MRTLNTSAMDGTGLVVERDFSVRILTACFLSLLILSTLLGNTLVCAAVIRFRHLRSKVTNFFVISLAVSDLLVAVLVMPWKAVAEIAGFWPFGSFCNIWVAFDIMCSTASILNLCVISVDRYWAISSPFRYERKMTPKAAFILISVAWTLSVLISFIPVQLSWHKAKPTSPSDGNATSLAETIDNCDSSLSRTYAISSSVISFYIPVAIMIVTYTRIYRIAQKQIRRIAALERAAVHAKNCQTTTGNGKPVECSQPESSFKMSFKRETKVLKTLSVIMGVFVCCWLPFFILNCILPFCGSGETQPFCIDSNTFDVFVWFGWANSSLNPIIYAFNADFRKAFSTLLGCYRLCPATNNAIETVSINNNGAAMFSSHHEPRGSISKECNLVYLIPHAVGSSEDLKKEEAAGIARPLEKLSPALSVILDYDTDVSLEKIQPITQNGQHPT

The experiment addresses D(1A) dopamine receptor (Homo sapiens) (UniProt P21728). Put plainly: Antagonist of Human D 1 Dopamine Receptor: qHTS. The following applies: HEK293 TREx D1 cells, calcium flux, dopamine EC80; at 10 µM; active compounds read low. Summed up: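 Using tetracycline-induced force-coupled D1 Hek293 cells and a calcium dye, signals were followed for 180 s after compound, then for 180 s after EC80 dopamine, to detect inhibitors.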
For orientation: In qHTS, concentration-response curves come from the screen itself.
Regarding `O=C(CN1c2ccccc2S(=O)(=O)c2ccccc21)Nc1cccc(C(F)(F)F)c1`, the activity change, negative = inhibition is -3.23% (inactive).

On to `COc1ccc2cc(C(=O)NCC3CCCO3)[nH]c2c1` (stereo not given), for which the activity change, negative = inhibition was -7.79% (inactive).

In the case of `Cc1ccccc1CSCCNC(=O)C1CCN(S(=O)(=O)Cc2ccccc2)CC1`, the activity change, negative = inhibition was -13.9% (inactive).

`CCC(CC)c1nn2cc(-c3ccccc3)nc2s1`: the activity change, negative = inhibition is 14.7% (inactive).

Consider `C[C@H](NC(=O)c1nc[nH]c1C(=O)N[C@@H](C)C(=O)OC(C)(C)C)C(=O)OC(C)(C)C`, for which the activity change, negative = inhibition is -89.3% (active).

In the case of `N#Cc1ccc(C(c2nnnn2CCc2ccccc2)N2CCCCCC2)cc1` (stereo not given), the activity change, negative = inhibition is 10.7% (inactive).

Regarding `COC(=O)c1ccccc1NC(=O)Cn1c(=O)cc(C)c2c(C)nn(-c3cccc(Cl)c3C)c21`, the activity change, negative = inhibition is 11.3% (inactive).

With `COc1ccc(CNC(=O)C2CCN(S(=O)(=O)N3CCOCC3)CC2)cc1`, the activity change, negative = inhibition was -42.3% (active).

As for `CCC(C(=O)Nc1cc(OC)ccc1OC)n1c(=O)c(C(F)(F)F)nc2ccccc21` (stereo not given), the activity change, negative = inhibition is -23.6% (inactive).

In the case of `Cc1cc(C)cc(NC(=O)Cn2nc(N3CCN(c4ccccc4)CC3)ccc2=O)c1`, the activity change, negative = inhibition is 25.5% (inactive).

For the molecule `COc1ccc(-c2onc(C)c2C)cc1S(=O)(=O)NCCc1ccccc1`, the activity change, negative = inhibition was -3.85% (inactive).

For `CC(C)(CCl)C(=O)Nc1ccc(Sc2ccc(F)cc2)cc1`, the activity change, negative = inhibition is -27.2% (inactive).

For the molecule `CCN(CC)CCC(c1ccc2c(c1)OCO2)c1c(OC)cc(OC)c2c(-c3ccccc3)cc(=O)oc12` (stereo not given), the activity change, negative = inhibition is -32.2% (active).

On to `Cc1ccc(-c2cnc(C3CC3)o2)cc1S(=O)(=O)Nc1cccc(C)c1C`, for which the activity change, negative = inhibition is 9.76% (inactive).

On to `CCc1cccc(CC)c1NC(=O)Cn1c(=O)c(-c2cc(C)ccc2NC(C)=O)nc2ccccc21`, for which the activity change, negative = inhibition is -15.1% (inactive).

For the molecule `COc1cc(OC)c(NC(=O)N2CC3CCCN3c3ccccc32)cc1Cl` (stereo not given), the activity change, negative = inhibition was 46.3% (inactive).

Regarding `Cc1ccc2onc(CC(=O)N3CCN(c4ccc(Cl)cc4)CC3)c2c1`, the activity change, negative = inhibition is -0.0287% (inactive).

Regarding `COc1cc(OC)c(NC(=O)c2c3c(nn2C)-c2ccccc2SC3)cc1Cl`, the activity change, negative = inhibition was 2.27% (inactive).

For the molecule `CCCCC(=O)OC1=CN(Cc2ccccc2)S(=O)(=O)c2ccccc21`, the activity change, negative = inhibition is -18.6% (inactive).

In the case of `S=C(NCCc1ccccc1)NCC1CCCO1` (stereo not given), the activity change, negative = inhibition was 5.26% (inactive).

In the case of `CC(C)c1ccc(NC(=O)Cn2c3ncccc3c(=O)n2-c2ccccc2)cc1`, the activity change, negative = inhibition was -16.2% (inactive).

As to `COc1ccccc1CNC(=O)C1CCN(S(=O)(=O)c2ccc3c(c2)CC(C)N3C(=O)C2CC2)CC1` (stereo not given), the activity change, negative = inhibition was -4.76% (inactive).

As to `CCOc1cc(C)c(S(=O)(=O)NCc2ccccn2)cc1C`, the activity change, negative = inhibition is -15% (inactive).

For `Cc1ccc(C)c(CN2C(=O)c3ccccc3S(=O)c3ccc(C(=O)N4CCOCC4)cc32)c1` (stereo not given), the activity change, negative = inhibition is 1.36% (inactive).

`Cc1cc(C(=O)OCC(=O)c2c(N)n(C)c(=O)n(C)c2=O)c(C)o1`: the activity change, negative = inhibition was -60.8% (active).

Take `COc1ccccc1N1CCN(C(=O)CCS(=O)(=O)c2ccc3c(c2)NC(=O)C(C)S3)CC1` (stereo not given): the activity change, negative = inhibition was 5.52% (inactive).

With `COc1ccc(NC(=O)C2=CC(c3ccc(OC)c(OC)c3)=NS(=O)(=O)N2C)cc1`, the activity change, negative = inhibition was -44.8% (active).

Regarding `COc1ccc(OC)c(-c2nc(C(N)=O)c3c(n2)n(-c2ccc4c(c2)OCO4)c(=O)n3C)c1`, the activity change, negative = inhibition was -6.79% (inactive).

Take `CCOc1ccc(CNC(=O)C2CCN(c3nnc(-n4cccc4CNc4ccc(C)cc4)s3)CC2)cc1OC`: the activity change, negative = inhibition was 4.12% (inactive).

In the case of `CCCCc1ccc(S(N)(=O)=O)cc1`, the activity change, negative = inhibition was -32.1% (active).

Consider `CC(=O)c1ccc(NC(=O)c2ccc(-n3cncn3)c([N+](=O)[O-])c2)cc1`, for which the activity change, negative = inhibition is 2.28% (inactive).

Regarding `COc1ccc(S(=O)(=O)NCc2cccn2Cc2cccc(C)c2)cc1Cl`, the activity change, negative = inhibition is -21.8% (inactive).

Consider `Cn1c(CC(=O)Nc2ccccc2)nnc1SCC(=O)c1ccccc1`, for which the activity change, negative = inhibition was -16.4% (inactive).

`CCOc1cccc(CNC(=O)c2ccc(N3CCCC3)c(NC(=O)Nc3ccccc3CC)c2)c1`: the activity change, negative = inhibition is 4.78% (inactive).

As for `Cc1ccc2[nH]c3c(=O)n(CC(=O)NC(C)C)ncc3c2c1`, the activity change, negative = inhibition is 5.41% (inactive).

Regarding `CCn1c2ccccc2c2cc(CN3CCN(Cc4cccc(Cl)c4)CC3)ccc21`, the activity change, negative = inhibition is -24.4% (inactive).

For the molecule `CCOc1ccc(N(CC)S(=O)(=O)N2CCCC(C(=O)Nc3ccc(C(C)=O)cc3)C2)cc1` (stereo not given), the activity change, negative = inhibition was -25.1% (inactive).

Take `O=C(NCC1CCCO1)c1ccc(S(=O)(=O)Nc2ccc(F)cc2)cc1` (stereo not given): the activity change, negative = inhibition was -8.93% (inactive).

On to `Cc1ccc(C)c(S(=O)(=O)n2nc(C)c(S(=O)(=O)N3CCC(C)CC3)c2C)c1`, for which the activity change, negative = inhibition was 6.24% (inactive).

For the molecule `COc1ccc2[nH]c(C)c(CCN(Cc3cccs3)C(=S)Nc3ccccc3OC)c2c1`, the activity change, negative = inhibition was -1.49% (inactive).

Consider `COc1ccc(CCNC(=O)c2cnc3sc(N4CCCCCC4)nn3c2=O)cc1OC`, for which the activity change, negative = inhibition was -6.51% (inactive).

Take `CC(C)CC(=O)NCC(c1ccc2c(c1)OCO2)N1CCN(c2ccc(F)cc2)CC1` (stereo not given): the activity change, negative = inhibition is 19.3% (inactive).

For the molecule `Cc1ccc(NC(=O)c2oc3ccc(S(=O)(=O)N4CCCCC4)cc3c2C)cc1Cl`, the activity change, negative = inhibition is 0.571% (inactive).

For the molecule `CSc1ccccc1NC(=O)CCS(=O)(=O)c1nc(-c2cccs2)cc(C(F)(F)F)n1`, the activity change, negative = inhibition is 2.34% (inactive).

Consider `Cc1ccccc1OCc1ccc(-c2nc(C#N)c(N3CCCCC3)o2)o1`, for which the activity change, negative = inhibition was 2.09% (inactive).

Regarding `O=C(COc1ccc(Cl)cc1[N+](=O)[O-])N1CCCCC1`, the activity change, negative = inhibition is 15.9% (inactive).

Turning to `CC(C)CCN(C(=O)Nc1ccc(Cl)c(Cl)c1)C(C)c1cccs1` (stereo not given), the activity change, negative = inhibition is -22.4% (inactive).

Consider `C=C(Cl)COC(=O)C1C2C=CC(C2)C1C(=O)O` (stereo not given), for which the activity change, negative = inhibition is 6.01% (inactive).

As to `Cc1ccc(OCc2nc(C#N)c(N3CCCC3)o2)cc1`, the activity change, negative = inhibition is -1.06% (inactive).

Regarding `COc1ccc(NC(=O)CC(NC(C)c2ccccc2)C(=O)O)cc1` (stereo not given), the activity change, negative = inhibition is -21.7% (inactive).

Consider `CCOC(=O)c1ccc(N2C(=O)c3[nH]nc(-c4ccccc4)c3C2c2ccc(C(C)C)cc2)cc1` (stereo not given), for which the activity change, negative = inhibition was 49.1% (inactive).

For `Cc1ccc(-c2cc(C(=O)NCc3cn(C)nc3C)c3cc(Br)ccc3n2)cc1`, the activity change, negative = inhibition is -1.17% (inactive).

With `CC(=O)NC1=NN(C(C)=O)C(C)(c2ccc(C)cc2)S1` (stereo not given), the activity change, negative = inhibition was 22.7% (inactive).

Regarding `CCn1c(Cc2ccc(OC)cc2)nnc1SCC(=O)Nc1ccc(N2CCOCC2)cc1`, the activity change, negative = inhibition is 0.621% (inactive).

For `COc1ccc(Oc2coc3cc(OC(=O)c4cncc(Br)c4)ccc3c2=O)cc1`, the activity change, negative = inhibition was -0.64% (inactive).

In the case of `COc1ccc(C(=O)NC(=S)Nc2ccccc2N2CCN(S(C)(=O)=O)CC2)cc1OC`, the activity change, negative = inhibition is -7.6% (inactive).

Regarding `Cc1cccc(-n2ccnc2SCC(=O)Nc2cc(C(F)(F)F)ccc2Cl)c1`, the activity change, negative = inhibition is -5.92% (inactive).

Take `Cc1nc(N)[nH]c(=O)c1Oc1cccc(C(F)(F)F)c1`: the activity change, negative = inhibition is 7.25% (inactive).

Regarding `O=C(NCCCN1CCOCC1)c1ccc2c(c1)N(Cc1cccc(F)c1)C(=O)c1ccccc1S2`, the activity change, negative = inhibition was -42.1% (active).

For `CCOC(=O)c1[nH]c(C)c(CCC(=O)NCc2ccccc2C)c1C`, the activity change, negative = inhibition was -16.9% (inactive).

In the case of `COc1ccc(C2Nc3ccccc3C(=O)N2c2ccc(Cl)cc2)cc1Cn1cc([N+](=O)[O-])cn1` (stereo not given), the activity change, negative = inhibition was -30.3% (active).

In the case of `COc1cccc(NC(=S)N(CCc2c(C)[nH]c3ccccc23)Cc2ccco2)c1`, the activity change, negative = inhibition is -45.7% (active).

Regarding `CONC(=O)c1cc(OCC(F)(F)F)ccc1OCC(F)(F)F`, the activity change, negative = inhibition was 8% (inactive).

With `COC(=O)C1=CN(C)C=C(C(=O)OC)C1c1ccc(Cl)cc1Cl`, the activity change, negative = inhibition was -50.3% (active).

As to `S=C(Nc1ccc(Br)cc1)NC1CCN(Cc2ccccc2)CC1`, the activity change, negative = inhibition is -68.5% (active).

For the molecule `O=C(CSc1nc2ccccc2nc1Cc1ccccc1)N1CCCCC1`, the activity change, negative = inhibition is -12.3% (inactive).

`COc1ccccc1CSc1ncc(-c2ccc([N+](=O)[O-])cc2)[nH]1`: the activity change, negative = inhibition is -37.4% (active).

Consider `Cc1ccccc1OCC(=O)Nc1ccc(N2CCN(C(=O)C(C)C)CC2)c(Cl)c1`, for which the activity change, negative = inhibition was -31% (active).

For the molecule `CCCCN(C)CCCNC(=O)CN1N=C(c2ccc(OC)cc2)CCC1=O`, the activity change, negative = inhibition is 3.24% (inactive).

For the molecule `CN(CC(=O)NNC(=O)CNC(=O)c1ccccc1Cl)S(=O)(=O)c1ccc(Cl)cc1`, the activity change, negative = inhibition was -11.4% (inactive).

`CCOC(=O)N1CCN(C(=O)c2ccc(S(=O)(=O)Nc3cccc(C(F)(F)F)c3)cc2)CC1`: the activity change, negative = inhibition is -41.7% (active).

Regarding `Cc1ccc(C(=O)CC2(O)C(=O)N(CCc3ccccc3)c3ccc(Br)cc32)cc1` (stereo not given), the activity change, negative = inhibition is 12.6% (inactive).

Take `Cc1ccc(CSc2nc3ccsc3c(=O)n2CCC(C)C)cc1`: the activity change, negative = inhibition is 13.8% (inactive).

On to `Cn1c(CNc2nc(-c3ccccc3)cs2)nnc1SCC(=O)c1ccccc1`, for which the activity change, negative = inhibition is -24.4% (inactive).

As to `Cc1ccc(S(=O)(=O)N(Cc2nc(-c3ccc(Cl)cc3)no2)C2CCCCC2)cc1`, the activity change, negative = inhibition is -2.35% (inactive).

For `Cc1cccc(CS(=O)(=O)c2ncc(Cl)c(C(=O)Nc3ccc(F)cc3)n2)c1`, the activity change, negative = inhibition is -44.7% (active).

With `O=C(c1ccco1)n1nc(-c2ccc(Cl)cc2)nc1NCc1ccccc1`, the activity change, negative = inhibition was -12.9% (inactive).

For the molecule `CC(CNc1ccc([N+](=O)[O-])cc1)NC(=O)c1ccccc1Br` (stereo not given), the activity change, negative = inhibition is -2.12% (inactive).

As to `COc1ccccc1C(=O)NCCn1cc(SCc2ccccc2Cl)c2ccccc21`, the activity change, negative = inhibition is -10.4% (inactive).

Turning to `Cc1ccccc1NC(=O)c1cc2c([nH]c1=O)CC(C)(C)CC2=O`, the activity change, negative = inhibition is -6.86% (inactive).

As to `COc1ccc(Nc2ncc(C(=O)Nc3cc(C)ccc3OC)c3ccccc23)cc1`, the activity change, negative = inhibition is -5.45% (inactive).

For the molecule `Cc1cc(C)n(Cc2cnc(N3CCOCC3)s2)n1`, the activity change, negative = inhibition is -31% (active).

As for `COc1ccc(S(=O)(=O)NCCSc2nnnn2-c2ccccc2)cc1`, the activity change, negative = inhibition is -6.65% (inactive).

On to `O=C(O)c1cccnc1Sc1ncnc2sc3c(c12)CCC3`, for which the activity change, negative = inhibition was 11.4% (inactive).

As to `O=C(CCl)Nc1cccc(CP(=O)(c2ccccc2)c2ccccc2)c1`, the activity change, negative = inhibition was 11.8% (inactive).

With `CCN(CC(=O)Nc1ccc(S(=O)(=O)N2CCCC2)cc1)CC(=O)Nc1cccc(OC)c1`, the activity change, negative = inhibition was -18.1% (inactive).

Take `COC(=O)c1ccccc1NS(=O)(=O)c1ccc2[nH]c(=O)[nH]c2c1`: the activity change, negative = inhibition is 9.8% (inactive).

For `CN1CCN(C2=NCCO2)CC1`, the activity change, negative = inhibition is -33% (active).

Turning to `C=C1c2cc(CC)ccc2NC(=O)N1c1ccc(C)cc1`, the activity change, negative = inhibition is -37.2% (active).

As to `Cc1c(C(=O)N(C)C)sc2c1c(=O)n(-c1ccc(F)cc1)c(=O)n2CC(=O)N(C)c1ccccc1`, the activity change, negative = inhibition is -0.832% (inactive).
